Results from PubChem BioAssay AID1159580 (chemical genetic matrix, 2015).
Values joined by “and” are separate entries in the source; they are usually repeats but may differ in a detail not shown here. Equal values may be shown once. Screen size: about 5,500 compounds; about 2,000 (36%) were called active. Roughly 18% stayed inconclusive and do not appear here. Rule as the data show it: active = normalized growth mostly below about 0.91 (no sharp cut-off); inconclusive = no clear call, values can overlap the other calls; inactive = mostly above about 0.92. The list shows a part of the results.

Assay: chemical genetic growth profiling, strain panel (AID 1159580);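 also: tested at 20 µM; growth read once vehicle control cultures reached saturation at 30 °C; 1 = growth at the plate median or of vehicle wells; lower values mean less growth of the strain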
Details: growth OD

Measured: normalized growth

C[C@]12[C@H](O)CC3C(CC[C@@H]4C[C@@H](O)CC[C@]34C)[C@@]1(O)CC[C@@H]2C1=CC(=O)OC1 (stereo partly drawn)
inactive: S. cerevisiae deletion strains, locus YBR021W, strain FUR4, hits give low values 1.05 | S. cerevisiae deletion strains, locus YBR229C, strain ROT2, hits give low values 1.01 | S. cerevisiae deletion strains, locus YCL029C, strain bik1, hits give low values 0.992 | S. cerevisiae deletion strains, locus YDL035C, strain GPR1, hits give low values 1.07 | S. cerevisiae deletion strains, locus YDL074C, strain BRE1, hits give low values 1.07 | S. cerevisiae deletion strains, locus YDL101C, strain DUN1, hits give low values 1.01 | S. cerevisiae deletion strains, locus YDL134C, strain PPH21, hits give low values 0.997 | S. cerevisiae deletion strains, locus YDL185W, strain tfp1, hits give low values 0.987 | S. cerevisiae deletion strains, locus YDL192W, strain arf1, hits give low values 1 | S. cerevisiae deletion strains, locus YDR101C, strain arx1, hits give low values 1.01 | S. cerevisiae deletion strains, locus YDR162C, strain NBP2, hits give low values 1.01 | S. cerevisiae deletion strains, locus YDR318W, strain mcm21, hits give low values 0.999 | S. cerevisiae deletion strains, locus YDR388W, hits give low values 0.976 | S. cerevisiae deletion strains, locus YDR502C, strain sam2, hits give low values 0.971 | S. cerevisiae deletion strains, locus YER110C, hits give low values 0.974 | S. cerevisiae deletion strains, locus YER155C, strain BEM2, hits give low values 0.998 | S. cerevisiae deletion strains, locus YER167W, strain BCK2, hits give low values 1.02 | S. cerevisiae deletion strains, locus YGL078C, strain dbp3, hits give low values 0.979 | S. cerevisiae deletion strains, locus YGL086W, strain mad1, hits give low values 0.983 | S. cerevisiae deletion strains, locus YGL248W, strain PDE1, hits give low values 1.01 | S. cerevisiae deletion strains, locus YGR078C, strain PAC10, hits give low values 1.01 | S. cerevisiae deletion strains, locus YGR135W, strain pre9, hits give low values 0.941 | S. cerevisiae deletion strains, locus YGR252W, strain gcn5, hits give low values 0.923 | S. cerevisiae deletion strains, locus YHR030C, strain SLT2, hits give low values 1.01 and 1 | S. cerevisiae deletion strains, locus YHR079C, strain IRE1 (second series), hits give low values 0.98 | S. cerevisiae deletion strains, locus YHR079C, strain IRE1, hits give low values 0.993 | S. cerevisiae deletion strains, locus YHR094C, strain hxt1, hits give low values 0.976 | S. cerevisiae deletion strains, locus YHR129C, strain ARP1, hits give low values 1.01 | S. cerevisiae deletion strains, locus YHR200W, strain rpn10, hits give low values 0.968 | S. cerevisiae deletion strains, locus YIL066C, strain RNR3, hits give low values 1.04 | S. cerevisiae deletion strains, locus YIL073C, strain SPO22, hits give low values 1 | S. cerevisiae deletion strains, locus YIL125W, strain kgd1, hits give low values 0.984 | S. cerevisiae deletion strains, locus YIR030C, strain dcg1, hits give low values 0.986 | S. cerevisiae deletion strains, locus YJL095W, strain BCK1, hits give low values 0.999 and 0.994 | S. cerevisiae deletion strains, locus YJL134W, strain LCB3, hits give low values 1.01 | S. cerevisiae deletion strains, locus YJL168C, strain set2, hits give low values 0.994 | S. cerevisiae deletion strains, locus YJL187C, strain SWE1 (second series), hits give low values 1.01 | S. cerevisiae deletion strains, locus YJR066W, strain TOR1, hits give low values 0.903 | S. cerevisiae deletion strains, locus YKL009W, strain mrt4, hits give low values 1.02 | S. cerevisiae deletion strains, locus YKL068W, hits give low values 0.994 | S. cerevisiae deletion strains, locus YKL085W, strain MDH1 (second series), hits give low values 0.975 | S. cerevisiae deletion strains, locus YKL085W, strain MDH1, hits give low values 0.975 | S. cerevisiae deletion strains, locus YKR001C, strain vps1, hits give low values 1.01 | S. cerevisiae deletion strains, locus YLR039C, strain RIC1, hits give low values 1.05 | S. cerevisiae deletion strains, locus YLR058C, strain SHM2, hits give low values 1.02 | S. cerevisiae deletion strains, locus YLR102C, strain apc9, hits give low values 0.982 | S. cerevisiae deletion strains, locus YLR113W, strain HOG1, hits give low values 1.03 | S. cerevisiae deletion strains, locus YLR262C, strain YPT6, hits give low values 1.09 | S. cerevisiae deletion strains, locus YLR268W, strain sec22, hits give low values 1.01 | S. cerevisiae deletion strains, locus YLR342W, strain FKS1 (second series), hits give low values 1.05 | S. cerevisiae deletion strains, locus YLR371W, strain rom2, hits give low values 0.996 | S. cerevisiae deletion strains, locus YLR418C, strain cdc73, hits give low values 0.955 | S. cerevisiae deletion strains, locus YML016C, strain PPZ1, hits give low values 1.02 | S. cerevisiae deletion strains, locus YML032C, strain rad52, hits give low values 0.998 | S. cerevisiae deletion strains, locus YML124C, strain tub3, hits give low values 0.986 | S. cerevisiae deletion strains, locus YMR078C, strain ctf18, hits give low values 0.979 | S. cerevisiae deletion strains, locus YMR223W, strain ubp8, hits give low values 0.974 | S. cerevisiae deletion strains, locus YMR307W, strain GAS1, hits give low values 1.13 | S. cerevisiae deletion strains, locus YNL067W, strain RPL9B, hits give low values 0.99 | S. cerevisiae deletion strains, locus YNL153C, strain GIM3, hits give low values 1 | S. cerevisiae deletion strains, locus YNL183C, strain NPR1, hits give low values 0.924 | S. cerevisiae deletion strains, locus YNL233W, strain BNI4, hits give low values 1 | S. cerevisiae deletion strains, locus YNL250W, strain rad50, hits give low values 0.974 | S. cerevisiae deletion strains, locus YNL271C, strain bni1, hits give low values 0.991 | S. cerevisiae deletion strains, locus YNL298W, strain CLA4, hits give low values 1.01 | S. cerevisiae deletion strains, locus YNL307C, strain MCK1, hits give low values 0.977 | S. cerevisiae deletion strains, locus YNR052C, strain pop2, hits give low values 0.965 | S. cerevisiae deletion strains, locus YOL012C, strain htz1 0.887 | S. cerevisiae deletion strains, locus YOL147C, strain pex11, hits give low values 0.99 | S. cerevisiae deletion strains, locus YOR061W, strain CKA2, hits give low values 1.04 | S. cerevisiae deletion strains, locus YOR069W, strain VPS5, hits give low values 1.01 | S. cerevisiae deletion strains, locus YOR136W, strain idh2, hits give low values 0.952 | S. cerevisiae deletion strains, locus YOR144C, strain elg1, hits give low values 0.987 | S. cerevisiae deletion strains, locus YOR184W, strain ser1, hits give low values 1.03 | S. cerevisiae deletion strains, locus YOR231W, strain MKK1, hits give low values 1 | S. cerevisiae deletion strains, locus YOR316C, strain cot1, hits give low values 0.982 | S. cerevisiae deletion strains, locus YPL256C, strain CLN2, hits give low values 0.982 | S. cerevisiae deletion strains, locus YPR119W, strain clb2, hits give low values 0.985 | S. cerevisiae deletion strains, locus YPR141C, strain kar3, hits give low values 0.983 | S. cerevisiae deletion strains, locus YPR163C, strain tif3, hits give low values 0.988 | S. cerevisiae deletion strains, locus YPR167C, strain met16, hits give low values 0.984 | S. cerevisiae deletion strains, strain wtn01, hits give low values 0.998 | S. cerevisiae strains, strain wild type, hits give low values 1.03
